Hit rate of the full screen: of about 1,400 compounds, about 1,000 (71%) were called active. So high a share suggests a set chosen from earlier hits. The list is a sample of the results. A call without a number means that no potency is given here. Potency and affinity values are given separately. Values without a mark were called inactive. No rule for the calls is given here.

The assay is described as follows: inhibitors of HIV Env-driven cell fusion, dose response, cherry-pick (AID 652057). The settings on record: HeLa-JRFL Env/CEM21 cell fusion, luciferase; series mostly up to 35 µM.
With `COc1ccc(/C(C)=N/NC(=O)c2cccc(S(=O)(=O)N3CCCC3)c2)c(O)c1`, the activity change, negative = inhibition is -20.9% [at 8 µM]. `COc1ccc(C(O)c2nc3ccccc3n2C)cc1OC` (configuration not stated): the activity change, negative = inhibition result is “inactive”.

On to `CCCCCn1c(C(C)NC(=O)CCC)nc2ccccc21` (configuration not stated), for which the activity change, negative = inhibition entry is “inactive”. For the compound `CCN1CCN(S(=O)(=O)c2ccc(Cl)c(C(=O)Nc3ccccc3N3CCCC3)c2)CC1`, the activity change, negative = inhibition result is “inactive”. With `CCNc1ncnc2c1cnn2C1CCCO1` (configuration not stated), the activity change, negative = inhibition entry was “inactive”. For `CCOc1ccccc1CNc1ncnc2ccc(-c3c(C)noc3C)cc12` the value was “inactive”; for `Nc1ccc(O)cc1C(=O)OCC(=O)c1ccc(C2CCCCC2)cc1`, “inactive”; for `Cc1nc2ccccc2n1CC(=O)NCc1ccccc1`, “inactive”.

For the compound `CC(C)CN(C(=O)c1ccc(S(=O)(=O)N2CCCCC2)cc1)C1CCS(=O)(=O)C1` (configuration not stated), the activity change, negative = inhibition entry was “inactive”.

Turning to `CCCCCCCCCCOC(=O)Cn1c(COc2ccccc2OC)[n+](C)c2ccccc21`, the activity change, negative = inhibition result is “inactive”. On to `CNC[C@@H]1Oc2c(N)cccc2C(=O)N([C@@H](C)CO)C[C@@H]1C`, for which the activity change, negative = inhibition result was “inactive”. On to `Cc1ccc(-n2ncc3c(N4CCN(c5ccccc5)CC4)ncnc32)c(C)c1`, for which the activity change, negative = inhibition entry was “inactive”. Take `Cc1ccc2c(c1)c1c3n2CCN(CC(N)=O)C3CCC1` (configuration not stated): the activity change, negative = inhibition result is “inactive”. As to `O=C(Nc1ccncc1)c1ccc(Cl)c(S(=O)(=O)N2CCc3ccccc32)c1`, the activity change, negative = inhibition result was “inactive”. As for `CC(OC(=O)c1ccc(NC(=O)CC#N)cc1)C(=O)NCCC1=CCCCC1` (configuration not stated), the activity change, negative = inhibition entry was “inactive”. In the case of `CC(=O)c1c(C)[nH]c(C(=O)OCCCCN2C(=O)c3ccccc3C2=O)c1C`, the activity change, negative = inhibition entry was “inactive”.

For `CC(=O)c1c(C)[nH]c(C(=O)OCC(=O)Nc2c(C)cccc2C)c1C`, the activity change, negative = inhibition result is “inactive”. Consider `COc1ccc(S(=O)(=O)N2CCCCC2)cc1NC(=O)CN(Cc1ccco1)Cc1ccco1`, for which the activity change, negative = inhibition result was “inactive”.

As to `COc1ccc(S(=O)(=O)N2CCCCC2)cc1NC(=O)CCCOc1ccc(C)cc1`, the activity change, negative = inhibition entry was “inactive”.

As to `COc1ccccc1C(=O)Nc1ccc2c(c1)OC[C@H](C)N(C(C)=O)C[C@H](C)[C@H](OC)CN(C)C2=O`, the activity change, negative = inhibition result is “inactive”. For `COc1ccc(NC(=O)C(=O)NCC2CCCN2S(=O)(=O)c2cccs2)cc1` (configuration not stated) the value was “inactive”; for `CNC[C@@H]1Oc2ccc(NS(C)(=O)=O)cc2CC(=O)N([C@H](C)CO)C[C@H]1C`, “inactive”; for `O=C(CCNC(=O)c1ccc(Br)cc1)NNC(=O)COc1ccccc1F`, “inactive”.

Take `O=C(C[C@@H]1C[C@@H]2c3cc(NC(=O)C4CCOCC4)ccc3O[C@@H]2[C@H](CO)O1)NCCc1ccccc1`: the activity change, negative = inhibition result was “inactive”.

As for `O=C(NCc1ccccc1)c1ccc(C(=O)NCc2ccccc2)cc1`, the activity change, negative = inhibition result is “inactive”.

On to `O=C(C[C@@H]1C[C@@H]2c3cc(NC(=O)C4CCOCC4)ccc3O[C@@H]2[C@H](CO)O1)NCc1ccccc1F`, for which the activity change, negative = inhibition entry is “inactive”. The same measure for `CN(C)C(=O)C[C@H]1C[C@@H]2c3cc(NC(=O)NC4CCCCC4)ccc3O[C@@H]2[C@H](CO)O1`: “inactive”; for `Cc1ccccc1-n1c(=O)c2ccccc2n2cnnc12`: “inactive”. Take `Cc1ccc(NS(=O)(=O)c2cc(C(=O)N(C)C3CCN(C)CC3)ccc2Cl)cc1Cl`: the activity change, negative = inhibition entry is “inactive”. The same measure for `Cc1nc2ccc(NC(=O)c3cc(S(=O)(=O)N(C)c4ccccc4)ccc3Cl)cc2s1`: “inactive”. Regarding `Cc1ccc(-n2nc3c(c2NC(=O)c2ccco2)CS(=O)C3)cc1` (configuration not stated), the activity change, negative = inhibition entry is “inactive”. For `O=C(CC1C(=O)NCCN1Cc1cccc(F)c1)NC1CCCCC1` (configuration not stated), the activity change, negative = inhibition entry is “inactive”. In the case of `CCN(CCn1cccn1)C(=O)CC1C(=O)NCCN1CCc1ccccc1` (configuration not stated), the activity change, negative = inhibition result is “inactive”. Turning to `COc1ccccc1S(=O)(=O)N[C@H]1CC[C@H](CC(=O)N2CCN(C)CC2)O[C@H]1CO`, the activity change, negative = inhibition entry was “inactive”. Take `O=C(O)C[C@@H]1C=C[C@@H](NC(=O)Nc2ccccc2)[C@H](CO)O1`: the activity change, negative = inhibition result was “inactive”. The same measure for `COc1ccccc1S(=O)(=O)N[C@H]1CC[C@@H](CC(=O)N2CCN(C)CC2)O[C@H]1CO`: “inactive”. The same measure for `O=C(O)C[C@@H]1C=C[C@H](NC(=O)Nc2ccccc2)[C@H](CO)O1`: “inactive”; for `Nc1ccn([C@@H]2O[C@H](C(=O)NCc3ccc4c(c3)OCO4)[C@@H](O)[C@H]2O)c(=O)n1`: “inactive”; for `Cc1ccc(S(=O)(=O)N[C@@H]2CC[C@H](CCNC(=O)c3ccccc3F)O[C@H]2CO)cc1`: “inactive”. Consider `CCN(C1CCCCC1)S(=O)(=O)c1ccc(S(=O)(=O)NCc2ccncc2)cc1`, for which the activity change, negative = inhibition entry was “inactive”. The same measure for `CO[C@H]1CN(C)C(=O)c2cc(NC(=O)C3CCOCC3)ccc2OC[C@H](C)N(Cc2nccs2)C[C@H]1C`: “inactive”; for `CO[C@H]1CN(C)C(=O)c2ccc(NC(=O)C3CC3)cc2OC[C@@H](C)N(C(C)=O)C[C@@H]1C`: “inactive”.

For the compound `CO[C@H]1CN(C)C(=O)c2ccc(NC(=O)Nc3cccc(F)c3)cc2OC[C@@H](C)N(C(C)=O)C[C@H]1C`, the activity change, negative = inhibition entry was “inactive”. For `CCCC(=O)Nc1ccc2c(c1)OC[C@H](C)N(C(=O)CN(C)C)C[C@@H](C)[C@H](OC)CN(C)C2=O` the value was “inactive”; for `CO[C@@H]1CN(C)C(=O)c2ccc(NS(C)(=O)=O)cc2OC[C@@H](C)N(C(=O)C2CCCCC2)C[C@H]1C`, “inactive”; for `CO[C@@H]1CN(C)C(=O)c2ccc(NC(C)=O)cc2OC[C@@H](C)N(Cc2cncnc2)C[C@@H]1C`, “inactive”. Consider `CCCC(=O)Nc1ccc2c(c1)OC[C@@H](C)N(C(=O)CN(C)C)C[C@H](C)[C@@H](OC)CN(C)C2=O`, for which the activity change, negative = inhibition entry is “inactive”. Take `CO[C@H]1CN(C)C(=O)c2ccc(NC(=O)Nc3cccc(F)c3)cc2OC[C@H](C)NC[C@H]1C`: the activity change, negative = inhibition entry is “inactive”. As for `CCCC(=O)Nc1ccc2c(c1)OC[C@H](C)N(Cc1ccncc1)C[C@H](C)[C@H](OC)CN(C)C2=O`, the activity change, negative = inhibition entry was “inactive”. `CCC(=O)Nc1ccc2c(c1)C(=O)N(C)C[C@@H](OC)[C@H](C)CN(C(=O)CC)[C@@H](C)CO2`: the activity change, negative = inhibition entry was “inactive”.

For the compound `N#Cc1ccc(CSc2nnc(COc3ccccc3)n2-c2ccccc2)cc1`, the activity change, negative = inhibition result was “inactive”. Turning to `Cc1ccc(S(=O)(=O)N(C)C[C@H]2Oc3ccc(NC(=O)Nc4cccc5ccccc45)cc3C(=O)N([C@H](C)CO)C[C@@H]2C)cc1`, the activity change, negative = inhibition entry was “inactive”.

The values are drawn from PubChem BioAssay AID652057 (Broad Institute, 2013).
